The values below come from ChEMBL document CHEMBL1157539, “Thousands of chemical starting points for antimalarial lead identification” (Nature, 2010).

Holding throughout (assay type): functional
The subject of test [1] is Plasmodium falciparum. Briefly: GSK_TCMDC: Inhibition of Plasmodium falciparum 3D7 in whole red blood cells, using parasite LDH activity as an index of growth. Test compounds present at 2uM.
For test [2], the system named is Plasmodium falciparum. The test can be described thus: GSK_TCMDC: Inhibition of Plasmodium falciparum Dd2 in whole red blood cells, using parasite LDH activity as an index of growth. Test compounds present at 2uM.
The test system of a further test is HepG2. Briefly: GSK_TCMDC: Percent inhibition of human HepG2 cell line. Test compounds present at 10uM.

Broadly, the Inhibition is the percentage by which the read-out fell short of the control. Higher therefore signals a response far below the control. Consider `CC(=O)N(Cc1nc(-c2cc(Cl)c(Cl)s2)cs1)c1c(C)cccc1C`, for which the Inhibition in the test with Plasmodium falciparum [1] was 98%; in the test with Plasmodium falciparum [2] it was 95%; with HepG2, 5%.
For the molecule `Nc1nc(N)c2c(ccc3ccccc32)n1`, the Inhibition with Plasmodium falciparum [1] was 98%; in the test on Plasmodium falciparum [2] it was 20%; in the test with HepG2 it was 60%.
On the same counts, the results for `CC1CN(c2cnn(C/C=C/c3ccc(NC(=O)c4ccc5nonc5c4)cc3)c(=O)c2Cl)CC(C)N1.O=C(O)C(F)(F)F` (configuration not stated) are 94%, 35% and 71%.
On the same counts, the results for `Cc1cc(OCC2CCN(c3ccc(C(=O)NC4CC4)cn3)CC2)ccc1F` are 94%, 95% and 6%.
Regarding `COc1ccc(-c2cc(NCc3ccc(-n4ccnc4)cc3)nc(Nc3ccccc3)n2)cc1`, the Inhibition came to 100% in the test with Plasmodium falciparum [1], 79% with Plasmodium falciparum [2] and 8% in the test on HepG2.
Turning to `Cc1cc(CNCCCCCCNCc2ccc(-c3ccccc3)cc2)ccc1O`, the Inhibition is on record as 98% with Plasmodium falciparum [1], 0% in the test with Plasmodium falciparum [2] and 90% with HepG2.
As to `COc1ccc2c(NN=Cc3cccnc3)ccnc2c1`, the Inhibition was 97% in the test on Plasmodium falciparum [1], 26% in the test with Plasmodium falciparum [2] and 3% in the test on HepG2.
On the same counts, the results for `CCCCCN1CCCN(Cc2cccc(NC(=O)c3ccc(Cl)c(Cl)c3)c2)CC1.O=C(O)C(F)(F)F` are 89%, 28% and 30%.
In the same order, the values of `Cn1nccc1C(=O)NCCNCc1ccc(-c2ccc(-c3nc4cc(C(F)(F)F)ccc4[nH]3)cc2)cc1.O=C(O)C(F)(F)F` are 100%, 99% and 35%.
In the same order, the values of `COc1ccc(-c2ccc(NC(=O)c3cccc(C#N)c3)cc2)cc1CN1CCCN(C)CC1.O=C(O)C(F)(F)F` are 100%, 70% and 26%.
For the molecule `Cc1cc(N[C@@H](Cc2ccccc2)C(=O)NCc2cccs2)nc(NCCOc2ccccc2)n1.O=C(O)C(F)(F)F`, the Inhibition came out at 93% in the test with Plasmodium falciparum [1], 31% in the test with Plasmodium falciparum [2] and 2% with HepG2.
In the same order, the values of `O=C(Nc1ccc2[nH]c(-c3ccccc3)nc2c1)c1cc(-c2ccc3c(c2)OCCO3)n[nH]1.O=C(O)C(F)(F)F` are 100%, 75% and 58%.
On to `O=C(Nc1ccc(OC2CCN(Cc3ccccc3)CC2)c(Cl)c1)c1ccsc1.O=C(O)C(F)(F)F`, for which the values for the Inhibition with Plasmodium falciparum [1], in the test on Plasmodium falciparum [2] and in the test on HepG2 were 87%, 92% and 3%, respectively.
`Cc1ncsc1CCN1C(=O)CC2(C1=O)C(=O)N(Cc1ccccc1)c1ccc(Cl)cc12` (configuration not stated): the Inhibition in the test with Plasmodium falciparum [1] amounted to 86%; in the test with Plasmodium falciparum [2], 46%; in the test on HepG2 it was 0%.
On the same counts, the results for `CCOc1ccc(-c2nc(NC(=O)COc3ccc(OC)cc3)sc2C)cc1` are 99%, 87% and 0%.
On the same counts, the results for `O=C(CCC1CCCC1)N(Cc1ccc(-c2ccc(CNCCc3ccccc3)cc2)cc1)C1CCCNC1.O=C(O)C(F)(F)F` (configuration not stated) are 90%, 71% and 99%.
On the same counts, the results for `O=C(Nc1ccc(S(=O)(=O)N2CCCC2)cc1)c1cc(-c2cccnc2)nc2ccc(Cl)cc12` are 97%, 95% and 4%.
`COc1ccc2nc3cc(Cl)ccc3c(Nc3ccc(C(=O)O)cc3)c2c1.Cl`: the figures for the Inhibition in the test with Plasmodium falciparum [1], in the test with Plasmodium falciparum [2] and with HepG2 were 94%, 95% and 0%, respectively.
As to `Cc1cc(-c2cccc(CNC3CCN(C)CC3)c2)ccc1S(=O)(=O)NCCN1CCCC1.O=C(O)C(F)(F)F`, the Inhibition in the test on Plasmodium falciparum [1] is 100%; in the test with Plasmodium falciparum [2], 0%; in the test on HepG2, 18%.
`S=C(NN=Cc1ccccn1)NC1CC2C=CC1C2` (configuration not stated): the Inhibition in the test on Plasmodium falciparum [1] stood at 99%; in the test with Plasmodium falciparum [2] it was 96%; in the test with HepG2 it was 51%.
On the same counts, the results for `Clc1ccc(-c2cnc3ccc(NCCc4cccnc4)nn23)cc1` are 97%, 32% and 34%.
In the same order, the values of `CCC1CCCCN1S(=O)(=O)c1ccc(OC)c(N2CCN(C(=O)C(Cl)(Cl)Cl)CC2)c1` (configuration not stated) are 89%, 29% and 9%.
Regarding `CN1CCCN(c2ccnc3cc4c(cc23)N(C(=O)c2ccccc2Cl)CC4)CC1.Cl`, the Inhibition in the test with Plasmodium falciparum [1] came to 88%; in the test with Plasmodium falciparum [2], 30%; with HepG2, 4%.
Turning to `CN(C)c1ccc(-c2csc(C(=O)NCC3CCN(CCC(C)(C)C)C3)c2)cc1.O=C(O)C(F)(F)F` (configuration not stated), the Inhibition in the test on Plasmodium falciparum [1] is listed as 87%; with Plasmodium falciparum [2] it was 16%; in the test on HepG2 it was 29%.
In the same order, the values of `COc1ccc(C(=O)Nc2cc(Br)c3c(c2)CNCC3)cc1Br.Cl` are 97%, 8% and 25%.
On the same counts, the results for `CCCC(CNCc1cccc(OC(F)(F)C(F)F)c1)CNc1cc(=O)c2ccccc2[nH]1` (configuration not stated) are 100%, 94% and 0%.
`CC(C)CNCc1cccc(-c2cccc(CN(CCN(C)C)C(=O)Nc3ccccc3)c2)c1.O=C(O)C(F)(F)F`: the Inhibition in the test with Plasmodium falciparum [1] was found to be 99%; in the test on Plasmodium falciparum [2], 62%; in the test on HepG2, 34%.
For the molecule `Cc1cc(NC2CCCC2)nc(Nc2ccc(F)cc2)n1`, the Inhibition with Plasmodium falciparum [1] came out at 100%; in the test on Plasmodium falciparum [2], 74%; in the test with HepG2, 22%.
With `Br.COc1cc(OCCCCCCON2C(=N)N=C(N)NC2(C)C)cc(OC)c1OC`, the Inhibition in the test on Plasmodium falciparum [1] came out at 94%; in the test with Plasmodium falciparum [2] it was 93%; in the test on HepG2, 41%.
